In all, about 52,000 compounds went through this assay and about 4,300 (8.3%) were called active. Shown is part of a subset that was picked to be rich in actives. Values without a mark were called inactive. Rule as the data show it: active = survival mostly below about 52% (no sharp cut-off); inactive = mostly above about 56%.
Tested on: DeltatarO mutant
Assay: S. aureus survival, RN4220 and DeltatarO strains – OD600, teichoic acid synthesis inhibitors, primary screen (AID 463173)
Conditions: S. aureus RN4220 wild type/DeltatarO growth, OD600, 18 h, active compounds read low, screened at 18.75 µg/mL (by protocol)

SMILES	survival
Cc1cc2ccccc2n1CCNC(=O)c1ccc(Br)cc1	58%
Cc1ccc(NC(=O)CCC(=O)N2Cc3ccccc3Oc3ncccc32)cc1Cl	83%
COc1ccc(CC(=O)Nc2nc3c(s2)CC(C(C)(C)C)CC3)cc1 (stereo unspecified)	29% (active)
Cc1ccc(Cn2c(C(=O)O)c(CNCc3cccs3)c3ccc(C)cc32)cc1	48% (active)
Cc1ccc(Cl)cc1NC(=O)C1CCCN(S(=O)(=O)c2c(C)noc2/C=C/N(C)C)C1 (stereo unspecified)	51%
CCCN(C(=O)c1cc2c(=O)oc3ccccc3c2s1)c1ccc(CC)cc1	31% (active)
O=C(Cn1cc(C(=O)c2ccco2)c2ccccc21)Nc1ccccc1C(F)(F)F	74%
CCc1ccccc1NC(=O)c1ccc2c(c1)N(Cc1cccc(Cl)c1)C(=O)c1ccccc1S2(=O)=O	81%
CC(C)(C)c1ccc(C(=O)NNc2ncnc3c2cnn3-c2ccccc2)cc1	115%
CCCCSCCCNC(=O)CN1C(=O)COc2ccc(S(=O)(=O)N3CCCC3)cc21	66%
O=S(=O)(c1ccc(Cl)cc1)c1nc(-c2cccs2)oc1SCc1ccc(F)cc1	67%
CCOc1cccc(C2c3c(oc4cc(C)c(C)cc4c3=O)C(=O)N2c2nc(C)c(C)s2)c1 (stereo unspecified)	74% (active)
Cc1cc(C)c2c(=O)c3c(oc2c1)C(=O)N(CCCOC(C)C)C3c1ccccc1F (stereo unspecified)	67%
Cc1nc2ccn(Cc3cccnc3)c(=O)c2cc1C(=O)NCc1ccccc1	72%
CCN(C(=O)CSc1nc2ccccc2n1CC(=O)Nc1cccc(C#N)c1)c1ccccc1	122%
COc1ccccc1N1CCN(C(=O)c2c(C)oc3ncn(CC(C)C)c(=O)c23)CC1	76%
O=C(c1noc2c1CCCCC2)N1CCN(c2cccc(C(F)(F)F)c2)CC1	0% (active)
COc1cccc2c1Oc1ncccc1N(c1ccc(C(=O)NCc3ccccc3C)s1)C2	84%
CCCCc1nn2c(=O)cc(COC(=O)c3ccccc3NC(=O)C3CCCCC3)nc2s1	71%
Cc1ccc(CNC(=O)CN2CCN(Cc3ccc(F)cc3Cl)C2=O)cc1	79%
Cc1cc(C)cc(NC(=O)c2cc(S(=O)(=O)N3CCCC3)ccc2F)c1	92%
O=C(CSc1oc(-c2ccc(F)cc2)nc1S(=O)(=O)c1ccccc1)NC1CCCCC1	61%
COC(C(=O)Nc1ccc2c(c1)OCCO2)c1ccccc1 (stereo unspecified)	87%

SMILES	survival
Cc1oc(C)c2c(=O)cc(-c3ccc4c(c3)OCO4)cc(OC(=O)c3ccccc3Br)c12	106%
O=C1OCCC1Sc1nc2ccccc2n1Cc1ccccc1 (stereo unspecified)	73% (active)
COc1ccccc1N1CCN(C(=O)C(CCSC)NS(=O)(=O)c2ccc3c(c2)oc(=O)n3C)CC1 (stereo unspecified)	87%
Brc1ccc2nc(SCCOc3ccccc3)[nH]c2c1	-1% (active)
COc1ccc(CNC(=O)CN(c2ccc(C)cc2)S(=O)(=O)c2c(C)n[nH]c2C)cc1	85%
Cn1c(=O)c2c(ncn2CC(=O)Nc2cccc(C(F)(F)F)c2)n(C)c1=O	71%
CC(C)C1C(=O)Nc2ccc(S(=O)(=O)NCc3ccc(Cl)cc3)cc21 (stereo unspecified)	52% (active)
COc1ccc(CC(=O)Nc2sc3c(c2C(=O)Nc2c(C)cccc2C)CCCCC3)cc1	47% (active)
CCN(CC)C(=O)C1CCN(Cc2ccccc2F)CC1	99%
Cc1ccc(CN(C(=O)Nc2cccc(Cl)c2)c2ccccn2)cc1	40% (active)
Cc1ccc(NC(=O)C2CCCN(S(=O)(=O)c3ccc(F)cc3)C2)cc1 (stereo unspecified)	65%
COc1ccc(CNC(=O)CN2C(=O)COc3ccc(S(=O)(=O)Nc4ccccc4)cc32)cc1	66%
Cc1cccc(NC(=O)CSc2nc3c([nH]c4ccccc43)c(=O)n2C)c1C	80%
O=S(=O)(c1ccccc1)n1nc(-c2ccco2)nc1NCc1ccccc1	71%
Cc1ccc(C)c(-c2ccc(=O)n(C(C)C(=O)Nc3ccccc3C(F)(F)F)n2)c1 (stereo unspecified)	41% (active)
CCC(Cn1nnc2ccccc2c1=O)NC(=O)Nc1cccc(Cl)c1 (stereo unspecified)	39% (active)
CC1CCN(c2nc3ccc(C(=O)NC(C)C)cc3s2)CC1	74%
COc1cccc2c1Oc1ncccc1N(c1ccc(C(=O)NCc3ccccc3Cl)s1)C2	91%
O=C(CCn1c(=O)c2cccn2c2cccnc21)N1CCN(c2cccc(Cl)c2)CC1	46% (active)
O=C(Nc1ccc(F)cc1)C1CCN(c2nc3ccccc3nc2C(F)(F)F)CC1	118%
Cc1cc(=O)c2cc(C(=O)Nc3ccccc3C)ccc2[nH]1	84%
c1ccc2[nH]c(CN3CCCCC3)nc2c1	59%
CSc1nc(Nc2ccc(C)cc2C)cc(-c2ccccc2)n1	51%

SMILES	survival
CCOc1ccc(CCNC(=O)Cn2c(=O)c3cccn3c3ccc(F)cc32)cc1OCC	74%
Cc1nc(N2CCOCC2)c2c(C(=O)N3CCN(c4cc(Cl)ccc4C)CC3)c(C)oc2n1	46% (active)
COC(=O)c1ccc(C(=O)OC)c(NC(=O)c2cc3nc(-c4ccc(C)cc4)cc(C(F)(F)F)n3n2)c1	83%
CCOC(=O)c1ccc(NC(=O)c2cn(-c3ccccc3)nc2-c2ccc(C)cc2)cc1	57%
Cc1nn2c(=O)cc(CN(C)c3ccccc3)nc2s1	135%
Cc1ccc(NC(=O)CCC(=O)N2Cc3ccccc3Oc3ncccc32)c(C)c1	99%
Cc1cccc(OCCSc2nc3ccccc3n2CC(=O)N2CCOCC2)c1	44% (active)
COc1ccc(N2CCN(C(=O)CNC3CC3)CC2)cc1	74%
COc1cccc(CNC(=O)c2cc(=O)[nH]c3ccc(S(=O)(=O)N4CCCC4)cc23)c1	60%
Cn1c(=O)n(C)c2cc(N3CCOCC3)c(NC(=O)c3ccccc3Br)cc21	82%
Cc1oc(-c2cccc(Cl)c2)nc1CS(=O)(=O)CC(=O)NC(C)CCc1ccccc1 (stereo unspecified)	32% (active)
CC(C)CC(=O)Nc1nnc(S(=O)(=O)N2CCCCCC2)s1	109%
COc1ccc(NC(=O)c2c(NC(=O)COc3ccccc3)sc3c2CCC(C(C)(C)C)C3)cc1 (stereo unspecified)	75%
Nc1nnc2c(n1)[nH]c1ccccc12	81%
CCOc1ccc(C2C(C(N)=O)=C(C)Nc3nc(-c4cccc(Cl)c4)nn32)cc1OC (stereo unspecified)	74%
CCOc1ccc(CCNC(=O)c2cc3c(-c4ccccc4F)nn(C)c3s2)cc1OCC	67%
Cc1nc(-c2ccc(S(=O)(=O)N3CCN(c4cccc(C(F)(F)F)c4)CC3)cc2)co1	67%
CCOc1ccc(CNC(=O)CCCn2c(=O)c3cccn3c3ccc(F)cc32)cc1	41% (active)
O=C(CN(CC1CCCO1)S(=O)(=O)c1ccc(S(=O)(=O)N2CCOCC2)cc1)Nc1ccccc1 (stereo unspecified)	89%
COc1ccc(Cn2c(SCC(=O)Nc3ccc(OC)cc3)nc3ccccc32)cc1	88%
CCc1ccc(N(CC)C(=O)Cn2nc(Cc3cccnc3)c3ccccc3c2=O)cc1	81%
CC(=O)c1ccc(NC(=O)c2cc(C3CC3)nc3c2c(C)nn3-c2ccc(C)cc2)cc1	46% (active)
COC(=O)C1(CO)NC(c2ccccc2F)C2C(=O)N(c3ccccc3)C(=O)C21 (stereo unspecified)	86%

SMILES	survival
COc1ccc(N(C(=O)Cn2nnc3ccccc32)C(C(=O)NCc2ccccc2)c2ccc(F)cc2)cc1 (stereo unspecified)	42% (active)
Cc1cc(F)ccc1NC(=O)c1sc2nc(-c3cccs3)ccc2c1N	45% (active)
CCS(=O)(=O)c1ncc(N(Cc2cccc(F)c2)Cc2ccco2)c(C(=O)Nc2ccccc2Cl)n1	64%
COc1ccc(CCNC(=O)CSc2nc(-c3ccc(F)cc3)cc(C(F)(F)F)n2)cc1OC	77%
Cc1nn2c(C)c(C(=O)N3CCN(c4ccccc4F)CC3)cnc2c1-c1ccc(F)cc1	88%
CCCOc1ccc(C(=O)NCC2OCCc3ccccc32)cc1 (stereo unspecified)	49%
CCCCN(CC)C(=O)c1ccc2c(c1)NC(=O)c1ccccc1S2	104%
Cc1nn(-c2ccccc2)c(Cl)c1C(N)=O	73%
Cc1cccc(NC(=O)C2CCCN(S(=O)(=O)c3ccc4c(c3)CCCC(=O)N4)C2)c1 (stereo unspecified)	95%
CCc1cccc(C)c1NC(=O)CSc1nc2ccccc2nc1N1CCOCC1	81%
Cc1cccc(CNC(=O)CCCN2C(=O)CCn3nc(-c4cn(C)c5ccccc45)cc32)c1	-5% (active)
COc1ccc(CNS(=O)(=O)c2ccc(C(=O)N(C)C)s2)cc1	66%
CCS(=O)(=O)N1CCc2cc(C(=O)Nc3cc(C)cc(C)c3)ccc21	80%
Cc1ccc(-n2ncc(C(=O)N3CCN(C4CCCCC4)CC3)c2C2CCN(C(=O)OC(C)(C)C)CC2)cc1C	85%
CCN1CCSc2ccc(C(=O)NCc3ccccc3Br)cc21	62%
Cc1ccc2oc(-c3cc(NC(=O)CC(C)C)ccc3Cl)nc2c1	87%
N#Cc1ccccc1Cn1c(=O)n(Cc2ccc(C(=O)NC3CCN(Cc4ccccc4)CC3)cc2)c(=O)c2ccccc21	90%
Cc1ccc2cc(CN(CC3CCCO3)C(=O)C3CCC3)c3nnnn3c2c1 (stereo unspecified)	95%
Cc1ccc2c(c1)cc1c(=O)n(Cc3cccc(Cl)c3)nc(C)n12	89%
CCn1cc(S(=O)(=O)c2cc(C)cc(C)c2)c(=O)c2cc(F)c(N3CCCCC3)cc21	86%
O=c1oc2ccccc2cc1-c1cn2cc(Cc3ccc(F)cc3)sc2n1	128%
Cc1ccc(S(=O)(=O)NCC(c2ccc(N(C)C)cc2)N2CCc3ccccc32)cc1 (stereo unspecified)	0% (active)
